Assay results reported in PubChem BioAssay (Tox21).
“And” between values parts separate entries of the source, which are not always exact repeats. Equal values may be shown once. Results filed as inconclusive are left out. A structure can be active in one record and inactive in another. The source made the active and inactive calls. Unless noted, calls follow the shape of the dose curve; as a rule, active = well fitted curve in the direction sought with a large enough effect in the repeat runs; inconclusive = weak or mixed curves; inactive = no such curve, though single readings can be large; an effect the other way counts as inactive or inconclusive.

Experiments:
[1] = qHTS assay to identify small molecule agonists of the estrogen receptor alpha (ER-alpha) signaling pathway in the presence of an antagonist - cell viability counter screen (AID 1259386);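 also: cells exposed to compounds for 22 h at 37 °C before the viability read; nearly all actives have a fitted effect of over 30% in size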; also: potency is read from the fitted curve at half-maximal effect
Method in brief: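 In this counter screen, compound effects on VM7Luc4E2 viability were tested in the presence of the antagonist ICI-182,780 at 10.0nM final. Compounds were dosed at 15 concentrations, exposure lasted 22hr, and the CellTiter-Fluor signal was read.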

[2] = qHTS assay to identify small molecule antagonists of the progesterone receptor (PR) signaling pathway - cell viability counter screen (AID 1346798); also: nearly all actives have a fitted effect of over 50% in size; also: potency is read from the fitted curve at half-maximal effect
Method in brief: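 PR-UAS-bla HEK293T cells in medium with 2% charcoal-stripped FBS were treated with compounds plus R5020 for 16 hr at 37C. Cell viability was then read by CellTiter-Glo luminescence after 30 min at room temperature in the same wells.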

[3] = qHTS assay to identify small molecule agonists of the progesterone receptor (PR) signaling pathway - cell viability counter screen (AID 1346799; calls by dose curve; also: nearly all actives have a fitted effect of over 45% in size; also: potency is read from the fitted curve at half-maximal effect)
Method in brief: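 PR-UAS-bla HEK293T cells, 3,000 per well in medium with 2% charcoal-stripped FBS, were preincubated 6 hr at 37C, then exposed to compounds for 16 hr; viability was read as CellTiter-Glo luminescence after 30 min at room temperature.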

[4] = qHTS assay to identify small molecule antagonists of the TGF-beta/Smad signaling pathway - cell viability counter screen (AID 1346824); also: nearly all actives have a fitted effect of over 50% in size; also: potency is read from the fitted curve at half-maximal effect
Method in brief: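 Cytotoxicity counter-screen run in the same wells as the beta-lactamase Smad reporter read: CellTiter-Glo luminescence after 30 min at room temperature. HEK 293T SBE-bla cells had 5 hr compound exposure at 37 C with TGF-beta1 (0.25 ng/mL stock).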

[5] = qHTS assay to identify small molecule agonists of the TGF-beta/Smad signaling pathway - cell viability counter screen (AID 1346829); also: nearly all actives have a fitted effect of over 45% in size; also: potency is read from the fitted curve at half-maximal effect
Method in brief: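 CellTiter-Glo luminescence readout; SBE-bla HEK 293T cells, overnight plating, compound 5 hr at 37 C/5% CO2, then bla substrate 2 hr RT, then CellTiter-Glo 30 min RT.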

[6] = qHTS assay to identify small molecule agonists of the TGF-beta/Smad signaling pathway (AID 1346859; active = well fitted activation curve with a large enough effect in the signal ratio in the repeat runs, not every such curve was filed as active; the % refers to the signal ratio; also: series mostly up to about 77 µM)
Method in brief: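 HEK 293T cells stably carrying a beta-lactamase reporter driven by the Smad binding element were seeded overnight, exposed to DMSO-dissolved compounds for 5 hr at 37 C, 5% CO2, then loaded with FRET substrate for 2 hr at room temperature.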

[7] = molecular target: Thyrotropin-releasing hormone receptor (Homo sapiens) (UniProt P34981); assay: qHTS assay to identify small molecule antagonists of the thyrotropin-releasing hormone receptor (TRHR) signaling pathway (AID 1346877; active = well fitted inhibition curve with a large enough effect in the repeat runs, not every such curve was filed as active; also: series mostly up to about 51 µM)
Sequence of Thyrotropin-releasing hormone receptor (Homo sapiens) (P34981 whole entry, looked up): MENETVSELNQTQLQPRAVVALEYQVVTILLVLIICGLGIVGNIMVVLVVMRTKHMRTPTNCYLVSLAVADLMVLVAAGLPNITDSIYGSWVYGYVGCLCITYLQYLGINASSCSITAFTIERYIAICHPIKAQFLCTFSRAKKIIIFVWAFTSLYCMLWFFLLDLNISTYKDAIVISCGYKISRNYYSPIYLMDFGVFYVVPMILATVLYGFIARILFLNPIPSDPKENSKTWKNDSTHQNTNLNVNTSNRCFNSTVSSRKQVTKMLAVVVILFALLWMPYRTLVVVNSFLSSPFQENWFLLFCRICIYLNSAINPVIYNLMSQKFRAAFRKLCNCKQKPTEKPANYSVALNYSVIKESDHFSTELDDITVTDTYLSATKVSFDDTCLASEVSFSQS
Method in brief: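 Kinetic fluorescence (3 min, 1 s resolution) following stimulation with TRH at 1 nM final; HEK293 cells bearing human TRHR; 5 min compound preincubation at RT; concentration-response over 15 points, triplicates.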

[8] = molecular target: Thyrotropin-releasing hormone receptor (Homo sapiens) (UniProt P34981); assay: qHTS assay to identify small molecule agonists of the thyrotropin-releasing hormone receptor (TRHR) signaling pathway (AID 1346891; calls by dose curve; also: series mostly up to about 58 µM)
Method in brief: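 TRHR-expressing HEK293 cells were plated 18 h at 37 °C/5% CO2, loaded with calcium dye 2 h at 37 °C, then given compound in DMSO; fluorescence was read kinetically for 3 min at 1 s intervals.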

[9] = Human pregnane X receptor (PXR) small molecule agonists, qHTS cell viability counter screen (AID 1346977); also: nearly all actives have a fitted effect of over 50% in size; also: potency is read from the fitted curve at half-maximal effect
Method in brief: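 PXR-Luc HepG2 cells in medium with 5% charcoal-stripped FBS were pre-incubated 5hr, then exposed to compounds for 24hr at 37C. Viability was read in the same wells by CellTiter-Fluor fluorescence, reagent added after 23hr with a 1hr incubation.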

[10] = Caspase-3/7 induction in HepG2 cells by small molecules, qHTS assay (AID 1346978); also: nearly all actives have a fitted effect of over 15% in size; also: potency is read from the fitted curve at half-maximal effect
Method in brief: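 Caspase-3/7 induction was measured by Caspase-Glo 3/7 luminescence (30 min, room temperature) after a 17 hr compound exposure of wild-type HepG2 cells seeded at 2,000 per well and pre-incubated 5 hr.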

[11] = Caspase-3/7 induction in CHO-K1 cells by small molecules, qHTS cell viability counter screen (AID 1346979); also: nearly all actives have a fitted effect of over 35% in size; also: potency is read from the fitted curve at half-maximal effect
Method in brief: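 Wild-type CHO-K1 cells were seeded at 1,500 per well, rested 5hr at 37 C, then exposed to compounds in DMSO. After 16hr, CellTiter-Fluor reagent was added and fluorescence read 1hr later as the viability measure.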

[12] = Caspase-3/7 induction in CHO-K1 cells by small molecules, qHTS assay (AID 1346980); also: nearly all actives have a fitted effect of over 15% in size; also: potency is read from the fitted curve at half-maximal effect
Method in brief: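 Luminescent Caspase-Glo 3/7 read (30min, room temperature) quantified apoptosis induction. Cells were wild-type CHO-K1, treated with compound for 17hr at 37 C and 5% CO2.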

[13] = Caspase-3/7 induction in HepG2 cells by small molecules, qHTS cell viability counter screen (AID 1346981); also: nearly all actives have a fitted effect of over 30% in size; also: potency is read from the fitted curve at half-maximal effect
Method in brief: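 In this quantitative HTS counter screen, compounds delivered in DMSO were left on unmodified HepG2 cells for 16 hr at 37 C. Viability was then determined fluorometrically with CellTiter-Fluor, in parallel with caspase-3/7 induction in the same wells.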

[14] = molecular target: Nuclear receptor subfamily 1 group I member 2 (Homo sapiens) (UniProt O75469); assay: Human pregnane X receptor (PXR) small molecule agonists, qHTS assay (AID 1346982); also: nearly all actives have a fitted effect of over 35% in size; also: potency is read from the fitted curve at half-maximal effect
Sequence of Nuclear receptor subfamily 1 group I member 2 (Homo sapiens) (O75469 whole entry, looked up): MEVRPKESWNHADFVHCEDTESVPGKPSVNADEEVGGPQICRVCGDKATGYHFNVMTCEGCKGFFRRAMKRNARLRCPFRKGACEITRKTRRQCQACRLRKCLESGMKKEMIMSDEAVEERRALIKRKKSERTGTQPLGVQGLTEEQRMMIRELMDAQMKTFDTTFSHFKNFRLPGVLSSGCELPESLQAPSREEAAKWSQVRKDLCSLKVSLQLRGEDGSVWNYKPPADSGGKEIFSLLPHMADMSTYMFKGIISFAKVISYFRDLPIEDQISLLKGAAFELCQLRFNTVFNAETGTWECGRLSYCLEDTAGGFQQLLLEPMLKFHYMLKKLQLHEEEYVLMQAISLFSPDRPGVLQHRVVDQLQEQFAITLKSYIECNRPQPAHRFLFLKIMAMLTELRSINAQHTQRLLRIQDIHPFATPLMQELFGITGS
Method in brief: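 Reporter HepG2 cells expressing PXR-Luc are cultured in charcoal-stripped FBS (5%), treated with compounds for 24 hr at 37 C, and assayed by ONE-Glo luminescence after 30 min at room temperature.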

[15] = molecular target: Cytochrome P450 2D6 (Homo sapiens) (UniProt P10635); assay: Cytochrome P450 Family 2 Subfamily D Member 6 (CYP2D6) small molecule antagonists: luciferase reporter qHTS assay (AID 1671196); also: nearly all actives have a fitted effect of over 50% in size; also: potency is read from the fitted curve at half-maximal effect
Sequence of Cytochrome P450 2D6 (Homo sapiens) (P10635 whole entry, looked up): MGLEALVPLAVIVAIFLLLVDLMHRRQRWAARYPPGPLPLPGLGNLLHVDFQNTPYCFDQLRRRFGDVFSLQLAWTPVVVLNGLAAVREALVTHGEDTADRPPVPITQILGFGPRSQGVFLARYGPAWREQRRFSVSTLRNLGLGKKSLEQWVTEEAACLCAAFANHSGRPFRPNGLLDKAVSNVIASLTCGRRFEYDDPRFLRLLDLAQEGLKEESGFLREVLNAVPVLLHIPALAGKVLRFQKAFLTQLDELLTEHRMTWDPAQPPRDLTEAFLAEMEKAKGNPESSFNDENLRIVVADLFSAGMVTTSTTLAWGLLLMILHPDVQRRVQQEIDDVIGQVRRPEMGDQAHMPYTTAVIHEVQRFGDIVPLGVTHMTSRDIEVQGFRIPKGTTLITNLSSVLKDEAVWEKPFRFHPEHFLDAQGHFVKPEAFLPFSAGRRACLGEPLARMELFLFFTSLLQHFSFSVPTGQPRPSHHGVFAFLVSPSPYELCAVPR
Method in brief: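 Test chemicals meet CYP2D6 plus proluciferin substrate (10 min, RT); NADPH regenerating solution then drives turnover for 1 h. Detection reagent halts the reaction; luminescence measured after 20 min.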

[16] = molecular target: Nuclear receptor subfamily 1 group I member 2 (Rattus norvegicus) (UniProt Q9R1A7); assay: Rat pregnane X receptor (rPXR) activation by small molecules, qHTS assay (AID 1346983); settings: rPXR luciferase reporter cells, One-Glo luminescence, 24 h; max activation: stronger effect = higher value; also: nearly all actives have a fitted effect of over 20% in size; also: potency is read from the fitted curve at half-maximal effect
Sequence of Nuclear receptor subfamily 1 group I member 2 (Rattus norvegicus) (Q9R1A7 whole entry, looked up): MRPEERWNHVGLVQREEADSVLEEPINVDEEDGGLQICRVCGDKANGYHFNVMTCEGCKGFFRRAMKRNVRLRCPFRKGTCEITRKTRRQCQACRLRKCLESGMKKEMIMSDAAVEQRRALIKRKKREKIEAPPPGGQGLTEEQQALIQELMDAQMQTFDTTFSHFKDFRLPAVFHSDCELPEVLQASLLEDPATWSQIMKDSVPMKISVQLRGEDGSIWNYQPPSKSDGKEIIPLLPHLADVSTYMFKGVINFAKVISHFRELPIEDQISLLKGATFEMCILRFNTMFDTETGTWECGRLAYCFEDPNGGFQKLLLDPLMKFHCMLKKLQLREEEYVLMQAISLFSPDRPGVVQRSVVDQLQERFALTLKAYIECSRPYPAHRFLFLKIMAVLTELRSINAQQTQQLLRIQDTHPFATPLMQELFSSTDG
Method in brief: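 Luminescent readout (One-Glo luciferase, 30 min room temperature) followed 24 hr compound treatment at 37 C of rPXR cells plated 2,000 per well and preincubated 5hr; qHTS format with compounds delivered in DMSO.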

[17] = molecular target: Nuclear receptor subfamily 1 group I member 2 (Homo sapiens) (UniProt O75469); assay: Human pregnane X receptor (PXR) activation by small molecules, qHTS assay (AID 1346985); also: nearly all actives have a fitted effect of over 40% in size
Method in brief: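 DPX-2 cells (HepG2 co-transfected with a PXR response element and a CYP3A4-promoter luciferase construct) were seeded at 2,000 per well, rested 5 hr at 37C, then exposed to DMSO-dissolved compounds for 24 hr. Activation was read as luciferase luminescence.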
% is scaled to controls: 0 for no effect and ±100 for the full control effect.

CC(=O)OCC(C)OC(C)=O (stereo not given)
inactive: Potency [1] | Potency [2] | Potency [3] | Potency [4] | Potency [5] | Potency [6] | Potency [7] | Potency [8] | Potency [9] | Potency [10] | Potency [11] | Potency [12] | Potency [13] | Potency [14] | Potency [15]

NC(=O)N1C(=O)C(C(=O)c2cc(Cl)cs2)c2cc(F)c(Cl)cc21 (stereo not given)
active: Potency [1] 24.3 µM | Potency [2] 30.6 µM | Potency [3] 43.3 µM | Potency [9] 54.5 µM | Potency [11] 61.1 µM | Potency [13] 54.5 µM
inactive: Potency [4] | Potency [5] | Potency [6] | Potency [7] | Potency [8] | Potency [12]

CCCC1O[C@@H]2C[C@H]3[C@@H]4CCC5=CC(=O)C=C[C@]5(C)[C@H]4[C@@H](O)C[C@]3(C)[C@]2(C(=O)CO)O1 (stereo not given in full)
active: Potency [11] 61.2 µM and 61.1 µM | Potency [16] 12.6 µM
inactive: Potency [1] | Potency [2] | Potency [3] | Potency [4] | Potency [7] | Potency [8] | Potency [10] | Potency [12]

CC/C(=C(\c1ccc(O)cc1)c1ccc(OCCN(C)C)cc1)c1ccccc1
active: Potency [1] 68.7 µM | Potency [2] 27.4 µM | Potency [3] 27.4 µM | Potency [4] 61.8 µM | Potency [5] 55.1 µM | Potency [9] 19.4 µM | Potency [10] 34.4 µM | Potency [11] 34.4 µM | Potency [13] 43.4 µM | Potency [14] 6.87 µM | Potency [15] 40 µM

C=CC(=O)OCCn1c(=O)n(CCOC(=O)C=C)c(=O)n(CCOC(=O)C=C)c1=O
inactive: Potency [4] | Potency [7] | Potency [8]
active: Potency [1] 48.6 µM | Potency [2] 21.7 µM | Potency [3] 43.3 µM | Potency [9] 27.3 µM | Potency [10] 24.3 µM | Potency [11] 4.33 µM | Potency [12] 2.43 µM | Potency [13] 27.3 µM | Potency [14] 8.63 µM

CCCCCCCCOC(=O)c1ccc(O)cc1
active: Potency [10] 27.3 µM | Potency [11] 24.3 µM | Potency [15] 56.2 µM and 39.9 µM
30.5 µM (active) and inactive: Potency [14]
inactive: Potency [1] | Potency [2] | Potency [3] | Potency [5] | Potency [6] | Potency [12] | Potency [13]

CCCCCOC(=O)CCCC
inactive: Potency [1] | Potency [2] | Potency [3] | Potency [6] | Potency [7] | Potency [8] | Potency [9] | Potency [10] | Potency [11] | Potency [12] | Potency [13] | Potency [14] | Potency [15]

Cc1cc(O)c(C(C)(C)C)cc1Sc1cc(C(C)(C)C)c(O)cc1C
active: Potency [1] 48.5 µM | Potency [2] 30.6 µM | Potency [3] 27.3 µM | Potency [5] 34.6 µM | Potency [9] 13.7 µM | Potency [10] 30.6 µM | Potency [11] 2.73 µM | Potency [13] 54.4 µM | Potency [14] 10.8 µM
inactive: Potency [8] | Potency [12]

CCCCCCCC/C=C\CCCCCCCCOCCO
active: Potency [1] 35.5 µM | Potency [2] 31.6 µM | Potency [3] 25.1 µM | Potency [4] 63.7 µM | Potency [5] 63.7 µM | Potency [9] 15.9 µM | Potency [11] 35.5 µM | Potency [13] 35.5 µM | Potency [14] 3.98 µM
inactive: Potency [8] | Potency [10] | Potency [12] | Potency [15]

CCCCN(CCCC)c1ccc(C(=O)c2ccccc2C(=O)O)c(O)c1
inactive: Potency [1] | Potency [2] | Potency [4] | Potency [8] | Potency [15]
active: Potency [3] 24.6 µM | Potency [14] 61.7 µM

CCCCCCCCNC(C)C(O)c1ccc(SC(C)C)cc1 (stereo not given)
inactive: Potency [7] | Potency [8] | Potency [14]
active: Potency [1] 33.5 µM | Potency [2] 29.8 µM | Potency [3] 29.8 µM | Potency [4] 21.3 µM | Potency [9] 13.3 µM | Potency [10] 21.1 µM | Potency [11] 16.8 µM | Potency [13] 29.8 µM | Potency [15] 1.95 µM

CCCCCCCCCCCCc1ccc(O)cc1
inactive: Potency [15]
active: Potency [1] 68.6 µM | Potency [2] 54.5 µM | Potency [3] 30.6 µM | Potency [9] 30.6 µM | Potency [10] 61.1 µM | Potency [11] 43.3 µM | Potency [12] 54.5 µM | Potency [13] 61.1 µM | Potency [14] 9.69 µM

O=C(Oc1cccc2cccnc12)c1ccccc1
active: Potency [2] 4.22 µM | Potency [3] 4.73 µM | Potency [9] 3.35 µM | Potency [11] 7.5 µM
inactive: Potency [1] | Potency [4] | Potency [5] | Potency [7] | Potency [8] | Potency [12] | max activation [16] -3.5% | Potency [17] | Potency [15]

Clc1ccc2cc3ccccc3cc2c1
inactive: Potency [1] | Potency [2] | Potency [3] | Potency [5] | Potency [7] | Potency [8] | Potency [9] | Potency [10] | Potency [11] | Potency [12] | Potency [13] | Potency [15]

OCCN1CCN(CC/C=C2/c3ccccc3Sc3ccc(C(F)(F)F)cc32)CC1
inactive: Potency [1] | Potency [4] | Potency [6] | Potency [7] | Potency [8] | Potency [14] | max activation [16] -7.9%
active: Potency [2] 23.7 µM | Potency [3] 29.8 µM | Potency [9] 29.8 µM | Potency [11] 29.8 µM | Potency [13] 33.5 µM | Potency [15] 6.92 µM
